Active and inactive are the calls of the source.
Experiments:
[1] = system: Human papillomavirus type 1a protein E7 (residues 44-93); test: small molecules binding HPV E7 44-93 – biochemical, small-molecule microarray, residues 44-93, 635 nm fluorescence, primary screen (AID 1108); conditions: fluorescence 635 nm, higher = more signal;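 further: E7 fragment applied at 1 µg/mL in TBST for 1 h at 4 C; score combines spot fluorescence with its signal to noise ratio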
[2] = hepatitis C replication reporter changes, two-sided – Huh7 cells, luciferase reporter, HCV replication inhibitor project, primary screen (AID 1109); conditions: Huh7 HCV replicon luciferase reporter, 48 h; higher = more signal;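 further: huh7 hepatoma cells harbouring a luciferase neomycin HCV replicon reporter; luciferase luminescence as measure of HCV replicon replication; test concentration not given here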
[3] = biological target: Left-right determination factor 2 (Homo sapiens) (UniProt O00292); test: small molecules binding LEFTY2 protein – biochemical, small-molecule microarray, 635 nm fluorescence scan, primary screen (AID 1110); conditions: higher = more signal
Left-right determination factor 2 (Homo sapiens), sequence (O00292 whole entry, looked up): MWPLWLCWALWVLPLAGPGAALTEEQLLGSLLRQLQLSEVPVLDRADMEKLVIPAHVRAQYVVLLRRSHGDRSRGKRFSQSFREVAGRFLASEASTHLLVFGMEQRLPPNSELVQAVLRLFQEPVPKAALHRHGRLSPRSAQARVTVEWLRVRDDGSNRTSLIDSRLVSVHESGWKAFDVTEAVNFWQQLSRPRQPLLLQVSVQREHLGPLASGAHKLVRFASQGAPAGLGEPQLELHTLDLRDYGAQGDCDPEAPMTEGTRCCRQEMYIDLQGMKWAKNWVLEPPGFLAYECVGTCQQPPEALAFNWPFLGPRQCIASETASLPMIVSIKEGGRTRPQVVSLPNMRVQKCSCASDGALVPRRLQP

[4] = biological target: Calmodulin-1 (Homo sapiens) (UniProt P0DP23); test: small molecules binding calmodulin-1 with EGTA – biochemical, small-molecule microarray, Cy5-labelled CALM1, profiling panel (AID 1111); conditions: Cy5-CALM1 binding fluorescence, higher = more signal;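 further: labelled calmodulin applied in Tris saline Tween buffer holding calcium plus EGTA and DTT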
[5] = biological target: Calmodulin-1 (Homo sapiens) (UniProt P0DP23); test: small molecules binding Ca-loaded calmodulin-1 – biochemical, small-molecule microarray, Cy5-labelled CALM1, plus calcium, artefact control for SMM control-protein annotation, profiling panel (AID 1112); conditions: Cy5-CALM1 binding fluorescence, higher = more signal;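 further: score merges spot fluorescence with signal to noise from triplicate slides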
[6] = probe aWnt5a binding to arrayed compounds – biochemical, biotinylated probe, 635/667 nm fluorescence, primary screen (AID 1113); conditions: small-molecule microarray, higher = more signal;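 further: score merges 667 nm fluorescence intensity with signal-to-noise per printed feature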
[7] = probe aShh binding to arrayed compounds – biochemical, biotinylated probe, 635/667 nm fluorescence, primary screen (AID 1114); conditions: small-molecule microarray, higher = more signal;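 further: probe is biotin-labelled aShh protein from a stem cell growth factor screen; measures binding of labelled protein to compounds printed on the slide; score merges feature fluorescence at 667 nm with signal-to-noise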
[8] = probe aNog binding to arrayed compounds – biochemical, biotinylated probe, 635/667 nm fluorescence, primary screen (AID 1115); conditions: small-molecule microarray, higher = more signal;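 further: probe is biotinylated aNog protein used at 0.15 µg/mL for 1 h at 4 C; z-score combines 667 nm fluorescence of each spot with its signal to noise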
[9] = biological target: Torsin-1A-interacting protein 1 (Homo sapiens) (UniProt Q5JTV8); test: compound microarray binding of lysate hLAP1 – cell lysate, small-molecule microarray, COS7 lysate, 635/667 nm fluorescence, primary screen (AID 1116); conditions: 635 nm fluorescence, higher = more signal
Torsin-1A-interacting protein 1 (Homo sapiens), sequence (Q5JTV8 whole entry, looked up): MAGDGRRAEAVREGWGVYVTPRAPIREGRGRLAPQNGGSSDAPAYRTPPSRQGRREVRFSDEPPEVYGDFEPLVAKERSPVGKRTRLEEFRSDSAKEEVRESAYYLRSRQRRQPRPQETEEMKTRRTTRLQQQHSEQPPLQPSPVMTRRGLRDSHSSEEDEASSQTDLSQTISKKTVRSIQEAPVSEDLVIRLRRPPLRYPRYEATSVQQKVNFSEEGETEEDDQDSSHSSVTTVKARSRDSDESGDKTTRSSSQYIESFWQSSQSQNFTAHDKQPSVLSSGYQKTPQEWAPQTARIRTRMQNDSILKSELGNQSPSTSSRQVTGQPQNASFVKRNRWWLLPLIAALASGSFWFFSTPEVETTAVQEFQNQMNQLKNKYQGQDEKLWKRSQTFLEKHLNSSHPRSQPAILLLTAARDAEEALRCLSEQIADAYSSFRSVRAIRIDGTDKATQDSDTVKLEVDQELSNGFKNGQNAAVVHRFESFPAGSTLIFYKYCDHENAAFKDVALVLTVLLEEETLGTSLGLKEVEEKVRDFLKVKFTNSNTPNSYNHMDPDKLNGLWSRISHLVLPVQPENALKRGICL

[10] = biological target: Alpha-bungarotoxin (Bungarus multicinctus) (UniProt P60615); test: compounds binding labelled alpha-BTX control protein – biochemical, small-molecule microarray, Alexa647 label, 635/667 nm fluorescence, artefact control for SMM control protein annotation, profiling panel (AID 1117); conditions: alpha-BTX-A647 binding fluorescence, higher = more signal
Alpha-bungarotoxin (Bungarus multicinctus), sequence (P60615 whole entry, looked up): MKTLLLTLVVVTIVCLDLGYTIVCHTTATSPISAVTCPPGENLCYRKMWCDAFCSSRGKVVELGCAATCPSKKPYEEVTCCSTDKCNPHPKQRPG

Albumin (Bos taurus) = Albumin (Bos taurus) (UniProt P02769); test: compounds binding labelled BSA control protein – biochemical, small-molecule microarray, Alexa647 label, 635/667 nm fluorescence, artefact control for SMM control protein annotation, profiling panel (AID 1118); conditions: BSA-A647 binding, fluorescence 635 nm, higher = more signal;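 further: score merges 667 nm emission intensity and signal-to-noise per printed compound spot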
Albumin (Bos taurus), sequence (P02769 whole entry, looked up): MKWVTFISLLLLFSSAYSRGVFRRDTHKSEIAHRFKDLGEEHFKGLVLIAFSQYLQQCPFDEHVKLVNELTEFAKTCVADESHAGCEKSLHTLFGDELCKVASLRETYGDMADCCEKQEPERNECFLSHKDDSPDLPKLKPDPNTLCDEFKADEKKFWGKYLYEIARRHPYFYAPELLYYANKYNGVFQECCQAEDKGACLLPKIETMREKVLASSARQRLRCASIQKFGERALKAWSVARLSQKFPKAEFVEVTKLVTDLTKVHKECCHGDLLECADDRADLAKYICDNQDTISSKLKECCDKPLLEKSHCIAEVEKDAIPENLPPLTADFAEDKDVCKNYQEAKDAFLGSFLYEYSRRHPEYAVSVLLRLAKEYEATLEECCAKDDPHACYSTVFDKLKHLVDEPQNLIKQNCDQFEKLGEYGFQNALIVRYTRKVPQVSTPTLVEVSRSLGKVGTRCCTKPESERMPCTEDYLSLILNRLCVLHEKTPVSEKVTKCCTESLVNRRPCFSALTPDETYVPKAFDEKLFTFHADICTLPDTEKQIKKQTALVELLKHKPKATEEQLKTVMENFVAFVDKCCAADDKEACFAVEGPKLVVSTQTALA

[11] = probe aXIP binding to arrayed compounds – biochemical, NeuroSMM set, 635/667 nm fluorescence, primary screen (AID 1119); conditions: small-molecule microarray, higher = more signal, called active from +8 up or from −8 down;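 further: probe is the protein aXip251-270 applied at 1 µg/mL to compound-printed slides; binding of probe to printed compounds measured as 667 nm fluorescence plus signal to noise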
[12] = probe aNOTCH3 binding on compound microarray – biochemical, small-molecule microarray, 635/667 nm fluorescence, primary screen (AID 1120); conditions: higher = more signal;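 further: probe is a biotin-tagged antibody raised against NOTCH3 rather than NOTCH3 protein; score merges spot fluorescence near 667 nm with spot signal to noise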
[13] = probe aNOTCH2 binding on compound microarray – biochemical, small-molecule microarray, 635/667 nm fluorescence, primary screen (AID 1121); conditions: higher = more signal;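 further: score merges feature fluorescence read at 667 nm with its signal to noise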
[14] = biological target: Carbonic anhydrase 2 (Homo sapiens) (UniProt P00918); test: compounds binding carbonic anhydrase 2 – biochemical, small-molecule microarray, Alexa647-labelled CAII, profiling panel (AID 1122); conditions: CAII-A647 binding fluorescence, higher = more signal
[15] = COS7 lysate on small-molecule microarray, probe aHis, 635 nm (AID 1123); conditions: COS7 cell lysate, fluorescence, higher = more signal;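 further: z-score combines 667nm fluorescence intensity with signal-to-noise per printed compound spot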
[16] = probe aLAP1 signal on lysate-treated microarray – cell lysate, small-molecule microarray, COS7 lysate, primary screen (AID 1124); conditions: probe aLAP1, fluorescence, higher = more signal;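 further: lysate comes from COS7 cells expressing LAP1 and is applied at 0.3 µg/mL; score merges spot fluorescence near 667 nm with signal-to-noise over triplicate slides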
Sam68 (KHDRBS1) = test: compounds binding KHDRBS1 protein – biochemical, small-molecule microarray, 635 nm fluorescence, primary screen (AID 1125); conditions: higher = more signal;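 further: score merges 667 nm channel intensity with signal to noise over triplicate slides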
[17] = system: Chordin-like protein 2 (CHRDL2); test: compounds binding chordin-like 2 – biochemical, small-molecule microarray, 635 nm fluorescence, primary screen (AID 1126); conditions: fluorescence 635 nm, higher = more signal;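 further: printed compound slides probed with Chrdl2 protein at 4 µg/mL for 1 h at 4 C; score merges 667 nm emission intensity with signal to noise over three replicate slides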
[18] = biological target: Concanavalin-A (Canavalia ensiformis) (UniProt P02866); test: compounds binding concanavalin A lectin – biochemical, small-molecule microarray, Alexa647 label, 635 nm, artefact control for SMM control protein annotation, primary screen (AID 1127); conditions: ConA-A647 binding fluorescence, higher = more signal;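 further: z combines 667 nm emission intensity with signal-to-noise across three replicate slides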
Concanavalin-A (Canavalia ensiformis), sequence (P02866 whole entry, looked up): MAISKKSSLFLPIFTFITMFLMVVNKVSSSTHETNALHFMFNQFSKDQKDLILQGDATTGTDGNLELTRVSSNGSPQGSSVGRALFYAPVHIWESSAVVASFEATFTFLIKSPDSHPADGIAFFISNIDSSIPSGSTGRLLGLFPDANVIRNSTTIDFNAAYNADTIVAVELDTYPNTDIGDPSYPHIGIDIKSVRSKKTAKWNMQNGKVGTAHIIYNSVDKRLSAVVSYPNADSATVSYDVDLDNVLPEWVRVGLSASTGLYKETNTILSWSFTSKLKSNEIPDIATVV

SMILES | composite z-score [1] | z-score [2] | composite z-score [3] | composite z-score [4] | composite z-score [5] | composite z-score [6] | composite z-score [7] | composite z-score [8] | composite z-score [9] | composite z-score [10] | composite z-score (Albumin (Bos taurus)) | composite Z-score [11] | composite z-score [12] | composite z-score [13] | composite z-score [14] | composite z-score [15] | composite z-score [16] | composite z-score (Sam68 (KHDRBS1)) | composite z-score [17] | composite z-score [18]
CCCCCN1CC=CC23O[C@@H]4/C=C\CCCOC(=O)C4[C@H]2C(=O)N(CCO)[C@@H]3C1=O (stereo not given in full) | 1.45 | 0.548 | -0.155 | -0.173 | 0.463 | -0.13 | -0.0709 | -0.191 | 0.162 | 0.227 | 0.73 | 0.0463 (inactive) | -0.18 | -0.14 | 0.823 | 2.17 | 0.657 | 0.428 | 0.323 | 0.433
CCCN1C(=O)[C@@]2(c3ccc([N+](=O)[O-])cc3)CC(=O)N(C3CCCCC3)[C@@H]2c2ccc(CO)cc21 | 0.202 | -0.136 | 0.445 | -0.0766 | -0.567 | -0.18 | -0.225 | -0.0165 | -0.349 | -0.171 | -0.328 | 2.02 (inactive) | -0.15 | -0.112 | -0.139 | 0.361 | -0.435 | 0.268 | 0.649 | 0.31
[N-]=[N+]=NCc1ccccc1C[C@@]1(C(N)=O)N=C(c2ccc(OCCCO)cc2)O[C@@H]1c1ccccc1N=[N+]=[N-] | 1.05 | -0.489 | -0.654 | 1.09 | 0.237 | 0.0088 | 0.199 | -0.561 | 1.71 | 0.775 | 0.873 | -0.254 (inactive) | 0.0065 | 0.0368 | 0.63 | 2.8 | 0.197 | 0.816 | 0.0247 | 1.12
C=C[C@H](OC)[C@@H](O)c1ccc(OC)c(O)c1 | -1.25 | 0.622 | -1.77 | -1.06 | -0.597 | -0.0981 | -0.0035 | -0.326 | -0.435 | -0.646 | 0.985 | -0.272 (inactive) | -0.557 | -0.19 | 0.145 | -0.651 | -0.0037 | -2.47 | -1.01 | -1.9
C=C[C@@H](CO)NS(=O)(=O)c1ccc(Br)cc1 | -1.71 | 0.0931 | -0.671 | -1.05 | -0.453 | -0.208 | -0.153 | -0.158 | 0.127 | -0.796 | 0.225 | -0.67 (inactive) | -0.331 | -0.17 | -0.359 | -0.412 | -0.32 | -2.22 | 0.222 | -1.76
COc1cc2c(cc1OC)CN(C(=O)[C@@H]1[C@H]3C(=O)O[C@H](c4ccccc4)[C@H](c4ccccc4)N3[C@H](c3ccc(O)cc3)[C@@]13C(=O)Nc1ccc(C#CC4=CCCCC4)cc13)CC2 | 0.244 | -1.49 | 0.512 | 1.07 | 0.319 | 0.0044 | -0.011 | 0.14 | 0.635 | 0.891 | 0.833 | -0.0662 (inactive) | 0.0522 | -0.0142 | 0.5 | 1.49 | 0.453 | 1.3 | 0.153 | 1.1

Source: PubChem BioAssay
